# Measured values published in article PMC7862700, “An all-to-all approach to the identification of sequence-specific readers for epigenetic DNA modifications on cytosine”.
# Columns and labels:
# Test in all cases: DAPPL (digital affinity profiling via proximity ligation, sequencing); 10 mM Tris-HCl pH 7.5, 50 mM NaCl, 1 mM DTT, 4% glycerol, room temperature, 30 min; GST-TFs on glutathione beads, 16-mer random dsDNA library, 0.1% formaldehyde crosslink after washing; high values mean tight binding
# FEV = target: T1, FEV (Homo sapiens, UniProt Q99581 1-238); conditions: protein: recombinant; tags: N-terminal GST; dsDNA, one strand shown
# T1 sequence: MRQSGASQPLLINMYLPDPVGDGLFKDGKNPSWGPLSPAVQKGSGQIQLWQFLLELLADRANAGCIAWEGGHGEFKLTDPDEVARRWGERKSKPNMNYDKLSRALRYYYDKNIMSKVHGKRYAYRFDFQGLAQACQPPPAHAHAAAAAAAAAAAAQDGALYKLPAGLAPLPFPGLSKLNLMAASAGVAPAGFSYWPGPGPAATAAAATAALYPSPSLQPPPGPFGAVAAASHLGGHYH
# Summary of the method: (§1)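 The binding signal reported is, for every hexamer, its read frequency for a factor over its read frequency for the tag-only sample. Reads came from pools of yeast-expressed, GST-fused human transcription factors on glutathione beads, barcoded with DNA and mixed with that sample, which were incubated with 200 nmole of a random double-stranded 16-mer DNA library in Tris/NaCl/DTT/glycerol buffer at room temperature for 30 min. After washing, the pools were crosslinked with 0.1% formaldehyde, proximity-ligated with BsaI/T4 ligase for 1 h at 37 °C, PCR-amplified and sequenced on an Illumina NextSeq500.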
# ETV5 = ETV5 (Homo sapiens, UniProt P41161 1-510); conditions: protein: recombinant; tags: N-terminal GST; dsDNA, one strand shown
# ETV5, sequence (P41161 whole entry): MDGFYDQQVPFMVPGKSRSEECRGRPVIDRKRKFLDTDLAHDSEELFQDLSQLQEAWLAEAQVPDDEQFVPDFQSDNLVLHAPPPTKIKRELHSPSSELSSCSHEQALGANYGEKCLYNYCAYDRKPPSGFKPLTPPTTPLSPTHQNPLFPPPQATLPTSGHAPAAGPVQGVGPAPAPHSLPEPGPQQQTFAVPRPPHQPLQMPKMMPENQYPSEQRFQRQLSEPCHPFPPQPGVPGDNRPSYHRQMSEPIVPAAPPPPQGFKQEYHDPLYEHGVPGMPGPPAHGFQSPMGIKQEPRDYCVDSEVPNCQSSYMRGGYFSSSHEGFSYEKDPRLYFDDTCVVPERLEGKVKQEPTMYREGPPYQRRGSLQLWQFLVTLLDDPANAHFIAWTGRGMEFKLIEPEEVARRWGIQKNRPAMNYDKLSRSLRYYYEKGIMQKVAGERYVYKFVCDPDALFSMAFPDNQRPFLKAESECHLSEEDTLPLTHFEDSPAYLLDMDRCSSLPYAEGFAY
# Summary of the method: as §1
# HSF1 = HSF1 (Homo sapiens, UniProt Q00613 1-529); conditions: protein: recombinant; tags: N-terminal GST; chain copies: 3; dsDNA, one strand shown
# HSF1, sequence (Q00613 whole entry): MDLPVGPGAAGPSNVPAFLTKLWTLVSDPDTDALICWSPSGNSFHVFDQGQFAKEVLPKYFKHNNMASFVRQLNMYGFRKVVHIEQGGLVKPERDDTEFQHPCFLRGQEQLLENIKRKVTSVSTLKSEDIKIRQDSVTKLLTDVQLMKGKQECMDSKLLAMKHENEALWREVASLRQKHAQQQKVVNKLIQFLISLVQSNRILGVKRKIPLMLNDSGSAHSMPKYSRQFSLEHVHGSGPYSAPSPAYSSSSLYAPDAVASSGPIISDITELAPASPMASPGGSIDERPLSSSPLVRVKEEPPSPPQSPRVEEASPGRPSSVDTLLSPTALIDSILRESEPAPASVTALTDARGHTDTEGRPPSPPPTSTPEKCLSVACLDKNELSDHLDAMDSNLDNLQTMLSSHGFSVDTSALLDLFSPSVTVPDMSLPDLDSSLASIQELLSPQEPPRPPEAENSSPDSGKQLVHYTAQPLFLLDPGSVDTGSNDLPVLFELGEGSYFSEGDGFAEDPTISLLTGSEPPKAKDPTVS
# Summary of the method: as §1
# SPIC = target: T2, SPIC (Homo sapiens, UniProt Q8N5J4 1-248); conditions: protein: recombinant; tags: N-terminal GST; dsDNA, one strand shown
# T2 sequence: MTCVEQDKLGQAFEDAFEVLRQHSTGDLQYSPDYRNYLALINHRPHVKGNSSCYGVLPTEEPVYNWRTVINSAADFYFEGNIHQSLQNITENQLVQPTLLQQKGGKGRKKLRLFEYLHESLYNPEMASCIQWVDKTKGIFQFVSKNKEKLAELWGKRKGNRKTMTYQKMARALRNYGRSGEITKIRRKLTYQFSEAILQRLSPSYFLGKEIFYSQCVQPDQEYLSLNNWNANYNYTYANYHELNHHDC
# Summary of the method: as §1
# ELF4 = ELF4 (Homo sapiens, UniProt Q99607 1-663); conditions: protein: recombinant; tags: N-terminal GST; dsDNA, one strand shown
# ELF4, sequence (Q99607 whole entry): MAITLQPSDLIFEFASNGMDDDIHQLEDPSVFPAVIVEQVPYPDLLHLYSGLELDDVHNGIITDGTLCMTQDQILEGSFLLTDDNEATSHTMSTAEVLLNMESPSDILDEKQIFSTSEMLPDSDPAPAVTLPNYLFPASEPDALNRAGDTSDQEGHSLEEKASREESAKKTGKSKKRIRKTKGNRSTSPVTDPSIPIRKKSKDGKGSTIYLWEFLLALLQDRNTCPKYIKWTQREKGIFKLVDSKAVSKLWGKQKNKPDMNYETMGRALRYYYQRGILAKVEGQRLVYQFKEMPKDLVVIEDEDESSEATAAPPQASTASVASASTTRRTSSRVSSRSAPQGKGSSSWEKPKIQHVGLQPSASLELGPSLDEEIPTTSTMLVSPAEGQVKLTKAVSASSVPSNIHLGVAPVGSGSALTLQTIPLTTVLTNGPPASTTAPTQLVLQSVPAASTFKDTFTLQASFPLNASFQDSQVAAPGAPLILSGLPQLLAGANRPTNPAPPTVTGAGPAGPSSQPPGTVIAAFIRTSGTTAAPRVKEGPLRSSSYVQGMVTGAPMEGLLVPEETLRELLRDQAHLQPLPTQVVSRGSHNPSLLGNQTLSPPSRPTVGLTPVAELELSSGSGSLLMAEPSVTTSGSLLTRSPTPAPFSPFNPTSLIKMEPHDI
# Summary of the method: as §1
# ELK4 = target: T3, ELK4 (Homo sapiens, UniProt P28324-2 1-405); conditions: protein: recombinant; tags: N-terminal GST; dsDNA, one strand shown
# T3 sequence: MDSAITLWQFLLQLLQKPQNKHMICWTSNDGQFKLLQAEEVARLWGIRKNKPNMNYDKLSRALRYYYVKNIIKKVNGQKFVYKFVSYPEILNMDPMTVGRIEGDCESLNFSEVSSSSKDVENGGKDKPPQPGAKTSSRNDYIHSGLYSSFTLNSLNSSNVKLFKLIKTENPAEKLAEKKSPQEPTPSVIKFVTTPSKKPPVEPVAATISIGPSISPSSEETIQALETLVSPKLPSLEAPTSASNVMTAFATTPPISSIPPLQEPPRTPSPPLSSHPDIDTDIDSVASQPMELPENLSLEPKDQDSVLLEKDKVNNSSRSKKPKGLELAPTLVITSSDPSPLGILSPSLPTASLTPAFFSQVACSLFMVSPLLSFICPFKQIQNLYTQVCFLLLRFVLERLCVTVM
# Summary of the method: as §1
# ETV2 = target: T4, ETV2 (Homo sapiens, UniProt O00321 1-342); conditions: protein: recombinant; tags: N-terminal GST; dsDNA, one strand shown
# T4 sequence: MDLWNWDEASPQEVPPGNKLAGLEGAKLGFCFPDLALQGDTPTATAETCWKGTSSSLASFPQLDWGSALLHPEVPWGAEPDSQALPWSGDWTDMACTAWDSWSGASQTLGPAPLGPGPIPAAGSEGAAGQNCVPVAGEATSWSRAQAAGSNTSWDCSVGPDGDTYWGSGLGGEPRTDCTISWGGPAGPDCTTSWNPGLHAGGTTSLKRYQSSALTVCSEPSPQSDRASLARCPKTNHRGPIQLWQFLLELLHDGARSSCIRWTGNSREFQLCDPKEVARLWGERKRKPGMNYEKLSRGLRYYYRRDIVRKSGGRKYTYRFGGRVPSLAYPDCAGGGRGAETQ
# Summary of the method: as §1
# ELF3 = target: T5, ELF3 (Homo sapiens, UniProt P78545 1-371); conditions: protein: recombinant; tags: N-terminal GST; dsDNA, one strand shown
# T5 sequence: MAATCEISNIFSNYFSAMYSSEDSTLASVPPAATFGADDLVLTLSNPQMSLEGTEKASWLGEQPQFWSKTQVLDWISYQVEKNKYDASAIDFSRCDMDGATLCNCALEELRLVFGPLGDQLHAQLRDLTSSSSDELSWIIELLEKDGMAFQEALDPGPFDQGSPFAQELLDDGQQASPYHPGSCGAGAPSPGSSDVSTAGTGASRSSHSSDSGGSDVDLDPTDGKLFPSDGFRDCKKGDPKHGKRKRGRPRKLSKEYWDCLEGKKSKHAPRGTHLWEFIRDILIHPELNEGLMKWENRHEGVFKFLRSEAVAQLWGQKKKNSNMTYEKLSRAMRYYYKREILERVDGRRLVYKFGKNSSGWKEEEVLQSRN
# Summary of the method: as §1
# CRX = CRX (Homo sapiens, UniProt O43186 1-299); conditions: protein: recombinant; tags: N-terminal GST; dsDNA, one strand shown
# CRX, sequence (O43186 whole entry): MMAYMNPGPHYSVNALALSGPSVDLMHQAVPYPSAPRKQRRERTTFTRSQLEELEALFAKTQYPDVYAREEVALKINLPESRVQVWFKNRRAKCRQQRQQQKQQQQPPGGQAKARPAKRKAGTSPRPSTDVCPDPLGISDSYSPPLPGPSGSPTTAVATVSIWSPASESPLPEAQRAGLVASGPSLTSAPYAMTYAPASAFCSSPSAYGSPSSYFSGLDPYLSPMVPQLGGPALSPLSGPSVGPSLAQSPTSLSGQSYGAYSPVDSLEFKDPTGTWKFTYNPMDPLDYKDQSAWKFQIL
# Summary of the method: as §1
# ETV1 = ETV1 (Homo sapiens, UniProt P50549 1-477); conditions: protein: recombinant; tags: N-terminal GST; dsDNA, one strand shown
# ETV1, sequence (P50549 whole entry): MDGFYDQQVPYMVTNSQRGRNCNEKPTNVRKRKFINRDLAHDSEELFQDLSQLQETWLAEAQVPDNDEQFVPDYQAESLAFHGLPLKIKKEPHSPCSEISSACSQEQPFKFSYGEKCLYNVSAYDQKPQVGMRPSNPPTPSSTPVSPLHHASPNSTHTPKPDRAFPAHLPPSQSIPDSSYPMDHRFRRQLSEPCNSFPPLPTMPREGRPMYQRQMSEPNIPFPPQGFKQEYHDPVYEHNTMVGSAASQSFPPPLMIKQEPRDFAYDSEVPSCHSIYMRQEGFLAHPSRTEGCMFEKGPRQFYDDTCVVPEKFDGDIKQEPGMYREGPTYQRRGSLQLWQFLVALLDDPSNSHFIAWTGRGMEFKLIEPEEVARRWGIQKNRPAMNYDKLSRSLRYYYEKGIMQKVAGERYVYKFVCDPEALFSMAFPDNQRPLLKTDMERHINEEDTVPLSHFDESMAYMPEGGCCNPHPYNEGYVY
# Summary of the method: as §1
# ERF = target: T6, ERF (Homo sapiens, UniProt P50548 1-548); conditions: protein: recombinant; tags: N-terminal GST; dsDNA, one strand shown
# T6 sequence: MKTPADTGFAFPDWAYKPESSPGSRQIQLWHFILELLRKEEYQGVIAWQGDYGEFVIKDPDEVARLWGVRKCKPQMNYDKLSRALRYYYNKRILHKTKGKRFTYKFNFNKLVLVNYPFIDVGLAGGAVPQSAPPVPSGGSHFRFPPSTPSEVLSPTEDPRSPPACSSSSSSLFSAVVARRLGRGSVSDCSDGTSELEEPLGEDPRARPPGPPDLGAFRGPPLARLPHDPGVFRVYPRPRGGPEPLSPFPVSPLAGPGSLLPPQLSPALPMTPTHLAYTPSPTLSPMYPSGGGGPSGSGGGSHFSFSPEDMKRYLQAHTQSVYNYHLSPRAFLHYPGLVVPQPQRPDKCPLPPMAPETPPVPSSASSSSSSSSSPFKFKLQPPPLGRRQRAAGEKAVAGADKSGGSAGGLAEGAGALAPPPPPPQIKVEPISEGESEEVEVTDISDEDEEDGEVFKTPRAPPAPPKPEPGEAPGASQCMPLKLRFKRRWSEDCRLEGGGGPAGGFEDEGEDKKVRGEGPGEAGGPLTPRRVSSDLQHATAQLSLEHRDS
# Summary of the method: as §1
# ETV3L = target: T7, ETV3L (Homo sapiens, UniProt Q6ZN32 1-361); conditions: protein: recombinant; tags: N-terminal GST; dsDNA, one strand shown
# T7 sequence: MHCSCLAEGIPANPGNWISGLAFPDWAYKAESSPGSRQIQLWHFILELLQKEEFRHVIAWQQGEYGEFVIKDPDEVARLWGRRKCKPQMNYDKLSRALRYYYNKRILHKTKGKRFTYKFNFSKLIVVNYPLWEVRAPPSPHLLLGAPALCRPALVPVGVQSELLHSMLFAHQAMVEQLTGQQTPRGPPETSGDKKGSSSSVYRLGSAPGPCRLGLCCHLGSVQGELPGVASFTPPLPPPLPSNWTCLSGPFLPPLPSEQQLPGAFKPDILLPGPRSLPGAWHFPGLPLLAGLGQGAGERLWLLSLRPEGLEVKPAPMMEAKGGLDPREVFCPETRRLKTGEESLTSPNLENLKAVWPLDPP
# Summary of the method: as §1
# ETS2 = target: T8, ETS2 (Homo sapiens, UniProt P15036 1-469); conditions: protein: recombinant; tags: N-terminal GST; dsDNA, one strand shown
# T8 sequence: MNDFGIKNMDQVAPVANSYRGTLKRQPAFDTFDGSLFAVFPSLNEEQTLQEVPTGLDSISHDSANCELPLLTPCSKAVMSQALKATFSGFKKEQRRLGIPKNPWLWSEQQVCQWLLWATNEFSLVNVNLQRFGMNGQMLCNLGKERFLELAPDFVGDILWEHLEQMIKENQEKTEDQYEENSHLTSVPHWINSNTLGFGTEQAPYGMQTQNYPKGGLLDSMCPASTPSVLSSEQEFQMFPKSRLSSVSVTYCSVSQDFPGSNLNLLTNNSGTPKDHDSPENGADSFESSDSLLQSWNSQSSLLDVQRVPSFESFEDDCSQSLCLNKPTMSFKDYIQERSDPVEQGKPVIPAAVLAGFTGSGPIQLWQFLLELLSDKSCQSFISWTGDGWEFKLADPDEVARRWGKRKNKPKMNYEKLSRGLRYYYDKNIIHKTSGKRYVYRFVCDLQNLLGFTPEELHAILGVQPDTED
# Summary of the method: as §1
# SPDEF = target: T9, SPDEF (Homo sapiens, UniProt O95238 1-335); conditions: protein: recombinant; tags: N-terminal GST; dsDNA, one strand shown
# T9 sequence: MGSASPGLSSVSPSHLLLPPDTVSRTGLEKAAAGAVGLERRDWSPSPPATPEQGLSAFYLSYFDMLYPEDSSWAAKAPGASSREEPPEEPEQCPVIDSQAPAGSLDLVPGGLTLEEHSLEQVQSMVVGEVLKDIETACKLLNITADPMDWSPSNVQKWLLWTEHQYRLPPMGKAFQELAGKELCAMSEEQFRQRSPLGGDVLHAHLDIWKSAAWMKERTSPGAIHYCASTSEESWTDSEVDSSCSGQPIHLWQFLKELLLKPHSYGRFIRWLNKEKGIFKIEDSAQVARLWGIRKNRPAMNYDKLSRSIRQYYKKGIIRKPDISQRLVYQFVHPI
# Summary of the method: as §1
# ETV7 = target: T10, ETV7 (Homo sapiens, UniProt Q9Y603 1-341); conditions: protein: recombinant; tags: N-terminal GST; dsDNA, one strand shown
# T10 sequence: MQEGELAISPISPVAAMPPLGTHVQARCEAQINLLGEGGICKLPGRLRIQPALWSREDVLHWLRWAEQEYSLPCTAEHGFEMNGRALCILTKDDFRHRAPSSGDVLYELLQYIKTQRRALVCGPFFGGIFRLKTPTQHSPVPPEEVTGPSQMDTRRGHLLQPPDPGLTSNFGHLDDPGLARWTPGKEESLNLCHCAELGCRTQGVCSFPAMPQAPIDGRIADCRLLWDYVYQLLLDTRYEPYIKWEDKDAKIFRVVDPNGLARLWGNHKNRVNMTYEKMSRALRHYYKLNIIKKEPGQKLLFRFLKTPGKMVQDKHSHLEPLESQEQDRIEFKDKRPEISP
# Summary of the method: as §1
# ELF5 = target: T11, ELF5 (Homo sapiens, UniProt Q9UKW6-2 1-255); conditions: protein: recombinant; tags: N-terminal GST; dsDNA, one strand shown
# T11 sequence: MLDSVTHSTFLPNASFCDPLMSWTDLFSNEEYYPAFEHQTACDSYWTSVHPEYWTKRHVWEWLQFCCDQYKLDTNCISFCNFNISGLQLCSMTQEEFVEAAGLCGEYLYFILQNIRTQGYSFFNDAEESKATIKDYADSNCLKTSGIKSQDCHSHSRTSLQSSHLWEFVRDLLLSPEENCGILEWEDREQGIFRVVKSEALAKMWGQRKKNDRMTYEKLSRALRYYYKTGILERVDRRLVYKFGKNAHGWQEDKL
# Summary of the method: as §1
# ETV3 = target: T12, ETV3 (Homo sapiens, UniProt P41162-2 1-143); conditions: protein: recombinant; tags: N-terminal GST; dsDNA, one strand shown
# T12 sequence: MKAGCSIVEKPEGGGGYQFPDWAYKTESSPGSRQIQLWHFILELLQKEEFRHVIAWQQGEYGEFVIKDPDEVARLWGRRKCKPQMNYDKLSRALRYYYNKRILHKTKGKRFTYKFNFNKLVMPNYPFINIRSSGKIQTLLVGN
# Summary of the method: as §1
# ETV6 = ETV6 (Homo sapiens, UniProt P41212 1-452); conditions: protein: recombinant; tags: N-terminal GST; dsDNA, one strand shown
# ETV6, sequence (P41212 whole entry): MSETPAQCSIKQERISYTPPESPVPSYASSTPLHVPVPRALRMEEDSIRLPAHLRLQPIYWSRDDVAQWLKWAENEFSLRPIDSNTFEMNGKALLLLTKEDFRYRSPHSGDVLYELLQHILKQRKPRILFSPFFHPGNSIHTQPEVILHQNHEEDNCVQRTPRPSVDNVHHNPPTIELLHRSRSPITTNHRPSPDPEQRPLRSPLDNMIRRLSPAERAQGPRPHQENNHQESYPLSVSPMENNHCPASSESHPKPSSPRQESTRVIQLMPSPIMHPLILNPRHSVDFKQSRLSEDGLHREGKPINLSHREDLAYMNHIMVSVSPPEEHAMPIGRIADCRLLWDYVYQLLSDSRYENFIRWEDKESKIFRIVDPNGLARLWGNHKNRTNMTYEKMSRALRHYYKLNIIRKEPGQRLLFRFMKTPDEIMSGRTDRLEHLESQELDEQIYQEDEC
# Summary of the method: as §1
sequence,measurement,setting,value
TTGCGA,binding signal,FEV,"1.08 fold enrichment (6-mer frequency, TF over GST control)"
same,binding signal,ETV5,"1.15 fold enrichment (6-mer frequency, TF over GST control)"
same,binding signal,HSF1,"1.24 fold enrichment (6-mer frequency, TF over GST control)"
same,binding signal,SPIC,"1.35 fold enrichment (6-mer frequency, TF over GST control)"
same,binding signal,ELF4,"1.14 fold enrichment (6-mer frequency, TF over GST control)"
same,binding signal,ELK4,"1.11 fold enrichment (6-mer frequency, TF over GST control)"
same,binding signal,ETV2,"1.1 fold enrichment (6-mer frequency, TF over GST control)"
same,binding signal,ELF3,"1.16 fold enrichment (6-mer frequency, TF over GST control)"
same,binding signal,CRX,"1.15 fold enrichment (6-mer frequency, TF over GST control)"
same,binding signal,ETV1,"1.15 fold enrichment (6-mer frequency, TF over GST control)"
same,binding signal,ERF,"1.29 fold enrichment (6-mer frequency, TF over GST control)"
same,binding signal,ETV3L,"1.14 fold enrichment (6-mer frequency, TF over GST control)"
same,binding signal,ETS2,"1.14 fold enrichment (6-mer frequency, TF over GST control)"
same,binding signal,SPDEF,"1.11 fold enrichment (6-mer frequency, TF over GST control)"
same,binding signal,ETV7,"1.14 fold enrichment (6-mer frequency, TF over GST control)"
same,binding signal,ELF5,"1.12 fold enrichment (6-mer frequency, TF over GST control)"
same,binding signal,ETV3,"1.08 fold enrichment (6-mer frequency, TF over GST control)"
same,binding signal,ETV6,"1.11 fold enrichment (6-mer frequency, TF over GST control)"
